According to the supplement of paper PMC10849652:
About 7,900 targets were measured; listed, in parts, are those with a hit and a random draw of the rest. About 0.6% of all pairs of compound and target were hits. Values without a mark were called inactive.

Experiments:
Test in all cases: log2 fold change, soluble protein after heating vs DMSO (PISA); higher = thermal stabilisation; K562 cells, 10 uM, 30 min; active = over 0.2 and 3.5 SD of the protein, either way, in both replicates (recomputed)
[1] = compound: CC1=C(C=C(C=C1)NC(=O)C2=CC(=CC=C2)C(C)(C)C#N)NC3=CC4=C(C=C3)N=CN(C4=O)C
Procedure, shortened: (§1)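 Soluble protein was defined as the supernatant after 21,000xg for 90 min. It came from K562 cells at 2×10^6 cells/mL given 10 μM compound for 30 min, heated in aliquots for 3 min across 48°C-58°C, pooled, and extracted in PBS with 0.5% NP-40 at 4°C, and was quantified by TMTpro 16plex LC-MS/MS with equalised channel sums. Thermal stability against control samples, from duplicates, is reported as log2 fold change.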

[2] = compound: CC1=C(C=C(C=C1)NC(=O)C2=CC(=CC=C2)N(C)C)NC(=O)C3=CC=C(C=C3)O
Procedure, shortened: as §1

[3] = compound: CC1=CC=C(C=C1)SC2=C3C=C(SC3=CN=C2)C(=O)N
Procedure, shortened: as §1

[4] = compound: CC1=NC(=CC=C1)C2=C(N=C(N2)C(C)(C)C)C3=CC4=NC=CN=C4C=C3
Procedure, shortened: as §1

Nexturastat A = compound: CCCCN(Cc1ccc(C(=O)NO)cc1)C(=O)Nc1ccccc1 [Nexturastat A]
Procedure, shortened: as §1

vemurafenib = compound: CCCS(=O)(=O)Nc1ccc(F)c(C(=O)c2c[nH]c3ncc(-c4ccc(Cl)cc4)cc23)c1F [vemurafenib]
Procedure, shortened: as §1

[5] = compound: CCCS(=O)(=O)Nc1ccc(F)c(C(=O)c2c[nH]c3ncc(Cl)cc23)c1F
Procedure, shortened: as §1

[6] = compound: CCCc1cc(C)[nH]c(=O)c1CNC(=O)c1cc(-c2ccnc(N3CCN(C)CC3)c2)cc2c1cnn2C(C)C
Procedure, shortened: as §1

barasertib = compound: CCN(CCCOc1ccc2c(Nc3cc(CC(=O)Nc4cccc(F)c4)[nH]n3)ncnc2c1)CCOP(=O)(O)O [barasertib]
Procedure, shortened: as §1

[7] = compound: CC[C@@H]1C(=O)N(C)c2cnc(Nc3ccc(C(=O)NC4CCN(C)CC4)cc3OC)nc2N1C1CCCC1
Procedure, shortened: as §1

volasertib = compound: CC[C@@H]1C(=O)N(C)c2cnc(Nc3ccc(C(=O)N[C@H]4CC[C@H](N5CCN(CC6CC6)CC5)CC4)cc3OC)nc2N1C(C)C [volasertib]
Procedure, shortened: as §1

[8] = compound: CC[C@H](C)N1C=C(C2=C(C=C(C=C21)C3=CN=C(C=C3)N4CCNCC4)C(=O)NCC5=C(C=C(NC5=O)C)C)C
Procedure, shortened: as §1

epoxomicin = compound: CC[C@H](C)[C@@H](C(=O)N[C@@H]([C@@H](C)O)C(=O)N[C@@H](CC(C)C)C(=O)[C@]1(CO1)C)NC(=O)[C@H]([C@@H](C)CC)N(C)C(=O)C [epoxomicin]
Procedure, shortened: as §1

[9] = compound: CCn1cc(-c2ccnc3[nH]c(-c4cccc(CN(C)C)c4)cc23)c(-c2ccc(NC(=O)N(C)C)cc2)n1
Procedure, shortened: as §1

[10] = compound: CN(C)CC(=O)Nc1ccc2[nH]c(=O)c3ccccc3c2c1
Procedure, shortened: as §1

rosiglitazone = compound: CN(CCOC1=CC=C(C=C1)C[C@H]2C(=O)NC(=O)S2)C3=CC=CC=N3 (racemic) [rosiglitazone]
Procedure, shortened: as §1

[11] = compound: CN1CCC(CNc2ccc3ncc(-c4cccc(OC(F)(F)F)c4)n3n2)CC1
Procedure, shortened: as §1

givinostat = compound: CCN(CC)Cc1ccc2cc(COC(=O)Nc3ccc(C(=O)NO)cc3)ccc2c1 [givinostat]
Procedure, shortened: as §1

[12] = compound: CCn1c(C(=O)N(C2CC2)C2CC2)cc2c3c(ncn3C)c(Nc3cc(C)n(C)n3)nc21
Procedure, shortened: as §1

[13] = compound: CN1C2=C(C3=C1C(=O)N(N=C3)CC4=CC(=CC=C4)N)SC(=C2)S(=O)C
Procedure, shortened: as §1

UniProt O60271, sequence (O60271 whole entry, looked up): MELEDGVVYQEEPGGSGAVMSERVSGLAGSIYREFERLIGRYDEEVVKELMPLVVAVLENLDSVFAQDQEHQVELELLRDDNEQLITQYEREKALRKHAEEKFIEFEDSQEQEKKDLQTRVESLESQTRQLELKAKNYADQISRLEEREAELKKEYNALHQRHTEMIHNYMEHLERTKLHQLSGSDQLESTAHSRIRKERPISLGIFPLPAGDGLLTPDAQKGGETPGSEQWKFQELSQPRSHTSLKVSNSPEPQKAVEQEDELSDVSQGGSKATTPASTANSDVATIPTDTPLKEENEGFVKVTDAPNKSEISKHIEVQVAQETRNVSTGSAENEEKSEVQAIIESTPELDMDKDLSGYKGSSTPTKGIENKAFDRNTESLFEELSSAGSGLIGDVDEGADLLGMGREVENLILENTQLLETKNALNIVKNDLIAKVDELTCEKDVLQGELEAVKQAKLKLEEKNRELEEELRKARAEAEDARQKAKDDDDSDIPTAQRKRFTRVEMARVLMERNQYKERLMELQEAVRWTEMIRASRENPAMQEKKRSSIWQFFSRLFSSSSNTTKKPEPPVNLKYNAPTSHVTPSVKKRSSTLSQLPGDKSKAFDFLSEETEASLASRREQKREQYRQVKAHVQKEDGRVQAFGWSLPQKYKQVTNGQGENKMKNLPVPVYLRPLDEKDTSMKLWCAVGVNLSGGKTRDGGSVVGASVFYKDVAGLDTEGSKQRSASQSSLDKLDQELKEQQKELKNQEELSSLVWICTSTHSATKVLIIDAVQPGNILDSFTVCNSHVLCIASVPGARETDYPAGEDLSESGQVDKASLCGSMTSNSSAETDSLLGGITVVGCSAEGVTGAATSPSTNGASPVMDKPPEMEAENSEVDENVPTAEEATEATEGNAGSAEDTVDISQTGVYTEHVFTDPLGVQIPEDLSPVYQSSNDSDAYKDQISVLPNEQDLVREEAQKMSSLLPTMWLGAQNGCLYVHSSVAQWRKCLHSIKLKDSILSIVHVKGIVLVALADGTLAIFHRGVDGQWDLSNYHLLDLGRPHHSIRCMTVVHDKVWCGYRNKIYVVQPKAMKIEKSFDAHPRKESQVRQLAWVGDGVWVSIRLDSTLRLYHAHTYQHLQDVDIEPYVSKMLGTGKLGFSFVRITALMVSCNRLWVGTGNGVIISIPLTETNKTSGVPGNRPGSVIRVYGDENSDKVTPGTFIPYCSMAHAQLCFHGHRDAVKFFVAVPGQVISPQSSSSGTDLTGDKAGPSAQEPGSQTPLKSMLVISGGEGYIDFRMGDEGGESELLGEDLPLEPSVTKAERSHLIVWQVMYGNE
UniProt P36897, sequence (P36897 whole entry, looked up): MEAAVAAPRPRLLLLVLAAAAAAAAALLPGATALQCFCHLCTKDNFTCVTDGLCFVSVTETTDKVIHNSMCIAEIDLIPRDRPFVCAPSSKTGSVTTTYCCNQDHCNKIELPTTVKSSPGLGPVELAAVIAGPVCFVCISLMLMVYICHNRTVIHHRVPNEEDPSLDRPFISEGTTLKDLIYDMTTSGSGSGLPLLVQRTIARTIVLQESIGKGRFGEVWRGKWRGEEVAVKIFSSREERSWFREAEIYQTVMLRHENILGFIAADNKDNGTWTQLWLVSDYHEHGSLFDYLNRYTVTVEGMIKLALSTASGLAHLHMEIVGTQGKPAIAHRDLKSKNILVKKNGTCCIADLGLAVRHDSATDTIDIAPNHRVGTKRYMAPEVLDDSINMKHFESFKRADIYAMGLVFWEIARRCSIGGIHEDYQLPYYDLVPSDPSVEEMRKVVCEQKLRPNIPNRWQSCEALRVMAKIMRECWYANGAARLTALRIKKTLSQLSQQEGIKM
UniProt Q5JUR7, sequence (Q5JUR7 whole entry, looked up): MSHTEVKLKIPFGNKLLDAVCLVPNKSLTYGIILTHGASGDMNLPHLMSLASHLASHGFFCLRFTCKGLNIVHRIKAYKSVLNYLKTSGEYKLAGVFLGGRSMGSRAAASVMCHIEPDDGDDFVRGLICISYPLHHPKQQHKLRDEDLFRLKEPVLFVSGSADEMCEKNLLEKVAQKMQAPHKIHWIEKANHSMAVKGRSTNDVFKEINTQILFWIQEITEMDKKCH
UniProt P20226, sequence (P20226 whole entry, looked up): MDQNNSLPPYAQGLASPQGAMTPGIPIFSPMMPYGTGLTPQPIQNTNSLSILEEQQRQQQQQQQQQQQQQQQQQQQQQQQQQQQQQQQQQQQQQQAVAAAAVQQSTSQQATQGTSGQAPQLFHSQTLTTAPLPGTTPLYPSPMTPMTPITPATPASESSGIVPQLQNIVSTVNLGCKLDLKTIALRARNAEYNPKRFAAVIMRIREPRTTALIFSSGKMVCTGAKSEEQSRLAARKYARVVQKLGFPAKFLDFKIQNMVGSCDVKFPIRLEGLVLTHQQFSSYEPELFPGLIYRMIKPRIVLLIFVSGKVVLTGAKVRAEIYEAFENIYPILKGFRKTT
UniProt O76062, sequence (O76062 whole entry, looked up): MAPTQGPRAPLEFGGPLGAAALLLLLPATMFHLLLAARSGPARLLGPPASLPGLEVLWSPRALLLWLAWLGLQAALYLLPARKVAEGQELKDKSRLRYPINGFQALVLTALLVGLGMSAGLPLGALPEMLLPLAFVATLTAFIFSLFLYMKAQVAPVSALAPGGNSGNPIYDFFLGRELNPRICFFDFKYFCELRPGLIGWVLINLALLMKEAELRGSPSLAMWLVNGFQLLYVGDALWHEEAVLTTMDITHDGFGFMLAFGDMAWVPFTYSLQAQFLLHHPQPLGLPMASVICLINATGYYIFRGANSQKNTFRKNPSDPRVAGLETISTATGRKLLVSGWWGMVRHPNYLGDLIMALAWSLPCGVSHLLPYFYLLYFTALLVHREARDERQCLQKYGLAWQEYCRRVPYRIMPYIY
UniProt Q9NXE4, sequence (Q9NXE4 whole entry, looked up): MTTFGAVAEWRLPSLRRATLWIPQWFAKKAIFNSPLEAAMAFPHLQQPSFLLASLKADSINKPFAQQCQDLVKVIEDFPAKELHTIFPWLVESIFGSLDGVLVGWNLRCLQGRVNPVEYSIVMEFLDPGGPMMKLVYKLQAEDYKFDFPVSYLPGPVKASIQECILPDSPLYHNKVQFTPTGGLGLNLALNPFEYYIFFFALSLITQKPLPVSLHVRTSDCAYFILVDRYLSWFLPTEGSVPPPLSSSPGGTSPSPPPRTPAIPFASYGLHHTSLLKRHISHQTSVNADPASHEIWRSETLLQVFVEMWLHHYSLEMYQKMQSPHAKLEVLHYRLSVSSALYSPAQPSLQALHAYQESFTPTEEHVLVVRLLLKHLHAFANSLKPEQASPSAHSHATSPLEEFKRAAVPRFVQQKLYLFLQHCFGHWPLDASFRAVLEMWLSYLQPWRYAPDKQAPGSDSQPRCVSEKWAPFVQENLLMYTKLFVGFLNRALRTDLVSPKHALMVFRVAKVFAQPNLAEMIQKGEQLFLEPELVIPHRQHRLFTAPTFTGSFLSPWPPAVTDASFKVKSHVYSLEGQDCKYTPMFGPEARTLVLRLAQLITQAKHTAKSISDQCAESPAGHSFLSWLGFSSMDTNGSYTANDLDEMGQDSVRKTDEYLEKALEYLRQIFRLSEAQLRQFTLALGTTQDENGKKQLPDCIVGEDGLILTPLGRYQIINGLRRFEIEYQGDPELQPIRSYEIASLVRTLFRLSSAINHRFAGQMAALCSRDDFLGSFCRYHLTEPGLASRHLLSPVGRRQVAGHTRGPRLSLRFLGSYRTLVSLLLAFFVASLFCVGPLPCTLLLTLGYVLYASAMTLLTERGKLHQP
UniProt Q08AE8, sequence (Q08AE8 whole entry, looked up): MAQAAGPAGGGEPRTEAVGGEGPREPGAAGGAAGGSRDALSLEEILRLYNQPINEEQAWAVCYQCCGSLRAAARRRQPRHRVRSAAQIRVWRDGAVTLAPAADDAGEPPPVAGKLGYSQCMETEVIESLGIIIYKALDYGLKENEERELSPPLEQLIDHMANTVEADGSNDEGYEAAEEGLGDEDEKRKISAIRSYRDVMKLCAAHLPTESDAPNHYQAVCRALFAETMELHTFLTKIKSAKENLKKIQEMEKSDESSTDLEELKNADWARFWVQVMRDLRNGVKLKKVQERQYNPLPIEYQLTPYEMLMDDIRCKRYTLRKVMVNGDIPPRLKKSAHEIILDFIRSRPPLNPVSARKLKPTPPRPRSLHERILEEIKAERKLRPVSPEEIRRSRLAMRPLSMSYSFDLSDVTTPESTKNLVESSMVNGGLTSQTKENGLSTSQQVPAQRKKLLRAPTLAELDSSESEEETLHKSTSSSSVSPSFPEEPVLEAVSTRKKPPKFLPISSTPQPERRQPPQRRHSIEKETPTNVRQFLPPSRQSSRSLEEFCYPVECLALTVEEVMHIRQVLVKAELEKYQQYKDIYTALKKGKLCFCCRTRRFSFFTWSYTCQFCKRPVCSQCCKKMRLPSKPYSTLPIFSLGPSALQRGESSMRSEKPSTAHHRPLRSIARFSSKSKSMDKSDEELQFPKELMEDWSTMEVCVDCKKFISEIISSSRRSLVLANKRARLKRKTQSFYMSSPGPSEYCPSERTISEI
UniProt Q8N9U0, sequence (Q8N9U0 whole entry, looked up): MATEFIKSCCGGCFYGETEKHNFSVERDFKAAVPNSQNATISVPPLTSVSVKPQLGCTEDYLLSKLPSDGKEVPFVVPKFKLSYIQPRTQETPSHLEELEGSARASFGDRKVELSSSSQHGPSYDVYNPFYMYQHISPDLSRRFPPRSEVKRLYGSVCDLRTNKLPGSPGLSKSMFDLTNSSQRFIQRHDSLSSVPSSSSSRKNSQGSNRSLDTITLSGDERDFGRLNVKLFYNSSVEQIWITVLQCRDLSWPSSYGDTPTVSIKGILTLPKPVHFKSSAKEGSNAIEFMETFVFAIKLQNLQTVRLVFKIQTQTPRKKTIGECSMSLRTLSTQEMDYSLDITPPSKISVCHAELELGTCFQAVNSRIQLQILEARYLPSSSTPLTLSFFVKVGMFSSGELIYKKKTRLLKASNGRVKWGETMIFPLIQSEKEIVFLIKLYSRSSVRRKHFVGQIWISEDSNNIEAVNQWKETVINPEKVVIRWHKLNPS

Target	log2 fold change [1]	log2 fold change [2]	log2 fold change [3]	log2 fold change [4]	log2 fold change (Nexturastat A)	log2 fold change (vemurafenib)	log2 fold change [5]	log2 fold change [6]	log2 fold change (barasertib)	log2 fold change [7]	log2 fold change (volasertib)	log2 fold change [8]	log2 fold change (epoxomicin)	log2 fold change [9]	log2 fold change [10]	log2 fold change (rosiglitazone)	log2 fold change [11]	log2 fold change (givinostat)	log2 fold change [12]	log2 fold change [13]
SRXN1 (UniProt Q9BYN0)	-0.149	0.01	0.04	0.089	-0.036	0.142	0.017	-0.027	0.012	-0.031	-0.083	0.027	0.069	0.159	0.046	0.124	-0.199			
SLC38A2 (UniProt Q96QD8)	0.118	0.026	0.067	0.062	-0.133	0.032	0.096	-0.107	-0.039	0.035	0.004	-0.091	-0.078		-0.022	0.002		-0.014	0.084	-0.1
TGFBR1 isoform 2 (UniProt P36897)	-0.112	0.023	-0.058		0.038	0.044	0.028	-0.062	-0.028	-0.041	-0.179	-0.022	0.033	-0.023	-0.028	0.122	0.076	0.07	-0.049	0.021
SP2 (UniProt Q02086)	-0.032			-0.122						-0.289										0.372
TC2N (UniProt Q8N9U0)		0.077				0.063		-0.098				0.029			-0.194					0.073
SMPD4 isoform 2 (UniProt Q9NXE4)			0.162	-0.023		-0.301	0.099	-0.035	0.034		-0.234			-0.236	-0.044	-0.047	-0.441			0.056
SMDT1 (UniProt Q9H4I9)	0.137			0.033	-0.015	0.037		-0.127	-0.021	0.08			-0.064	-0.044	0.108	-0.037	0.01			0.028
SLC44A2 isoform 2 (UniProt Q8IWA5)	0.084	-0.033		-0.024	0.05	0.038		-0.029	-0.012	0.2		0	0.053	-0.105	-0.048	-0.016	0.259	-0.027	0.014	-0.154
SPIN4 (UniProt Q56A73)				-0.601														-0.245	0.291	
TBC1D2 (UniProt Q9BYX2)					0.618 (active)			0.11		-0.055			-0.238	0.087			-0.019			
SPAG9 isoform 4 (UniProt O60271)	0.184	-0.025		-0.038		0.174		0.028	0.176	-0.192		0.093			-0.093	-0.029		0.021	-0.066	
TM7SF2 (UniProt O76062)	0.051	0.015	-0.045			0.252	0.123				0.907 (active)	-0.022			-0.435			0.18	-0.111	0.031
SLC39A1 (UniProt Q9NY26)														-0.014			-0.051	-0.157	-0.09	
TBP (UniProt P20226)		-0.04	-0.056	-0.071	0.163	0.02	-0.026	-0.154	-0.067	0.087	0.073	0.095	-0.332		-0.227	-0.035				0.001
SPIRE1 (UniProt Q08AE8)		0.013		-0.025	0.31	-0.011		-0.062	-0.014	0.125		-0.181	-0.238	-0.116	-0.056	-0.002	-0.026	0.185	-0.069	
STK38L (UniProt Q9Y2H1)	-0.044	0.165		0.056	-0.074	-0.038		0.079	0.064	0.071		-0.011	0.071	-0.015	-0.045	0.024	0.016	-0.016	0.031	-0.029
THAP9 (UniProt Q9H5L6)		0.017		-0.065				-0.463	0.121			-0.167				0.008				-0.039
TAOK2 (UniProt Q9UL54)		0.024	0.062	0.08	0.487 (active)		0.051	0.007		0.024	-0.061	-0.006	-0.01	-0.076			0.01	-0.363	-0.277	
SNRK (UniProt Q9NRH2)	-0.029		0.066	0.225			0.07			-0.157	-0.085									-0.011
TDP1 (UniProt Q9NUW8)																		0.112	-0.11	
TEX30 (UniProt Q5JUR7)		-0.182	0.047	-0.062	0.009	0.138	0.037	-0.119	0.019		-0.221	-0.044	0.007	0.079	0.075	0.028	-0.601 (active)	-0.146	-0.005	0.046
